M1 antagonist: blocks the rat M1 muscarinic receptor response to acetylcholine. P08482. CHO-M1 cells, Fluo-4 calcium, ACh EC80 antagonist mode; stronger effect = lower value. B-score at 10 µM. actives 3.4% (n = 64,000);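 active = calcium fluorescence response, raw or row-and-column corrected B-score, differing from the plate sample mean either way at a set confidence level, mostly lower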
Htt clearance: compounds clearing mutant huntingtin protein | inhibition, % at 1.5 µM | HeLa Exon1htt(103Q)mCFP, aggregate imaging; zero = plate's median compound well | actives 0.42% (n = 47,000);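 active = inhibition of aggregate fluorescence above about 70%, also judged a hit by eye on the cell image, limit read from the data, passing the limit was not always enough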;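 also: cells exposed to compound for three days before fixation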
D1 mod: allosterically modulates the human D1 dopamine receptor; AID 641; actives 5.9% (n = 58,000); B-score at 10 µM; P21728; HEK293 D1, CRE-luciferase, dopamine EC30 potentiation; actives deviate in either direction;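 active = luminescence count or its row- and column-corrected plate score outside the 99.7% band of the plate's sample wells, on either side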
Target sequence (P21728 whole entry, looked up): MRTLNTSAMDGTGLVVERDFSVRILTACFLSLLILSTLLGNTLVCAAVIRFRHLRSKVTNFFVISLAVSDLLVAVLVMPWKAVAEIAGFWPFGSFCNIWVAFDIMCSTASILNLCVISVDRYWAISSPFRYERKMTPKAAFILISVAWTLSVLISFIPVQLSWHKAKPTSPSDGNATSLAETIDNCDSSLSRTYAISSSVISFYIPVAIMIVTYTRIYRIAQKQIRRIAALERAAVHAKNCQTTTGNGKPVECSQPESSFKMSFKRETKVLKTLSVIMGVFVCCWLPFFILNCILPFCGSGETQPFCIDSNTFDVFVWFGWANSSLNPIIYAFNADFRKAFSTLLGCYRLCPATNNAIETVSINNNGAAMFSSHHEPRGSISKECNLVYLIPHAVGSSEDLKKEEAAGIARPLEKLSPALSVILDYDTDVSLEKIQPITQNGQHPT
M1 agonist: M1 muscarinic receptor agonism; CHO-M1 cells, Fluo-4 calcium fluorescence, agonist mode; stronger effect = higher value; B-score at 10 µM; actives 3% (n = 64,000); AID 626;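 active = fluorescence rise, raw or as B-score row- and column-corrected plate score, outside the 99.7% band of its plate's samples, either direction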
WNV NS2B-NS3 inh: WNV NS2B-NS3 proteinase inhibition; WNV NS2B-NS3 protease, fluorogenic substrate Ex360/Em465; stronger effect = lower value; z-score (no concentration beside the values); actives 0.18% (n = 65,000); AID 577; in the data active = z-score below about -3
D1 mod confirm: confirmation of human D1 dopamine receptor allosteric modulators | shares compounds with D1 mod | actives 88% (n = 2,200) | luminescence at 10 µM | HEK293 D1 CRE-luciferase, dopamine EC30 potentiation; stronger effect = higher value;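 active = luminescence in either of two replicates above the same-plate mean plus 3 SD of the low-dose dopamine control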
D1 no dopamine: activates D1 CRE-luciferase signal without dopamine present; HEK293 D1 CRE-luciferase, luminescence, no dopamine; stronger effect = higher value; luminescence at 10 µM; shares compounds with D1 mod; actives 0.8% (n = 1,900); in the data active = luminescence above about 3900
Isoprot counter: counter-screen for D1 modulators: isoproterenol response in HEK293 cells; shares compounds with D1 mod; HEK293 D1 CRE-luciferase, isoproterenol EC30 counter-screen; calls only at 10 µM; actives 63% (n = 2,200); AID 647;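 active = luminescence in either replicate above plate mean of wells with a partly effective reference agonist dose plus 3 SD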;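 also: isoproterenol raises cAMP through native beta-adrenoceptor Gs so signal bypasses D1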
The depositor's hits bear a star; i = inactive; nt = not tested or not shown; + = active, no number. Most compounds without a hit are left out; they make up all but 8.9% or so of the library.

SMILES	M1 antagonist	Htt clearance	D1 mod	M1 agonist	WNV NS2B-NS3 inh	D1 mod confirm	D1 no dopamine	Isoprot counter
O=C(CCn1c(=S)[nH]c2cc3c(cc2c1=O)OCO3)NCCN1CCCC1	-0.381	nt	nt	0.115	-0.24	nt	nt	nt
O=C(Oc1cccc([N+](=O)[O-])c1)c1cc(-c2ccccc2)nc2ccccc12	nt	37.4	nt	nt	nt	nt	nt	nt
O=C1CN(C(=O)CSc2nnnn2-c2ccc(Cl)cc2)c2ccccc2N1	-0.0591	nt	-0.357	-0.543	-0.51	nt	nt	nt
CCCc1cc(Nc2cccc(OCC)c2)n2ncnc2n1	1.28	nt	3.2*	0.221	-0.2	11224*	1788	+
O=C(O)Cc1ccc2[nH]c3ccc(CC(=O)O)cc3c2c1	-0.0419	10.8	-0.698	-0.423	-0.56	nt	nt	nt
COc1cc2c(cc1OC)/C(=C/C(=O)N1CCOCC1)NC(C)(C)C2	0.5	nt	9.95*	0.278	0.49	18680*	1652	+
CCOc1ccccc1-c1nc(SCC(=O)O)n[nH]1	0.752	nt	3.82*	0.0172	1.72	5488	1396	i
c1cncc(-c2nc(N3CCCCCC3)c3ccccc3n2)c1	-0.802	-22.1	12*	0.0254	-0.14	14412*	1464	+
O=C(NCCCc1ccccc1)c1cnc2n(c1=O)CCS2	0.246	12.0	-0.0359	-0.768	-0.64	nt	nt	nt
Cc1[nH]nc2c1C(c1ccc(F)cc1)C1=C(CC(C)(C)CC1=O)N2 (stereo not given)	-0.0036	nt	6.27*	0.956	1.07	12860*	1600	i
CCNc1nc(Oc2ccc(=O)n(-c3ccccc3)n2)nc(N(C)C)n1	nt	-11.1	nt	nt	nt	nt	nt	nt
COc1cccc(C2CC(c3cccc(Br)c3)n3nc(N)nc3N2)c1 (stereo not given)	0.0235	nt	9.32*	0.179	-0.8	12600*	1776	+
CC1(C)OC(=O)C(=CNc2ccccc2F)C(=O)O1	0.172	-21.8	5.72*	-0.237	0.18	9180*	1436	+
CCOC(=O)c1oc2ccccc2c1NC(=O)COC	0.219	nt	20.5*	-0.0408	0.57	20772*	1584	+
CCOc1ccc(NC(=O)C2CSC(c3ccncc3)=N2)cc1 (stereo not given)	0.147	nt	0.324	-1.42	0.17	nt	nt	nt
N#Cc1cc2ccccc2nc1SCC(=O)Nc1ccc(S(=O)(=O)N2CCCC2)cc1	0.0216	29.9	2.53*	-0.209	0.64	9776*	1832	i
CCC(C)Sc1nc2c([nH]c3ccccc32)c(=O)n1C (stereo not given)	0.253	nt	5.51*	-0.188	0.88	14100*	1792	i
N#Cc1c(N)sc(=S)c2c1CCCC2	-0.0262	nt	nt	-0.463	-1.63	nt	nt	nt
CCCn1c(N2CCN(CC(=O)c3c(C)n(C)c4ccccc34)CC2)nc2c1c(=O)[nH]c(=O)n2C	-0.477	-42.5	4.43*	0.0189	1.77	12284*	1832	+
CSc1oc(-c2ccco2)nc1S(=O)(=O)c1ccc(Br)cc1	-0.102	nt	3.99*	0.0984	0.72	15096*	1696	i
COCCN1C(=O)c2oc3ccccc3c(=O)c2C1c1ccc(OC)c(OC)c1 (stereo not given)	0.0277	nt	nt	-0.603	1.68	nt	nt	nt
CCn1c2ccccc2c2nnc(SCc3ccc(C(=O)OC)o3)nc21	-0.542	-13.9	5.6*	-0.0206	-0.54	9356*	1384	+
COc1ccc(NC(=O)c2cccc(N3C(=O)NC4CC3(C)Oc3ccccc34)c2)cc1 (stereo not given)	nt	-20.7	nt	nt	nt	nt	nt	nt
CC1CCN(c2nc3c(c(=O)[nH]c(=O)n3C)n2Cc2ccccc2)CC1	-0.408	i	7.89*	0.366	-1.12	16032*	1452	+
Cc1cc(SCC(=O)N2CCC(c3noc4ccc(F)cc34)CC2)nc2ccccc12	-0.688	9.5	3.66*	-0.437	0.44	6804*	1500	i
Fc1cccc(Cl)c1-c1nnc2ccc(N3CCOCC3)nn12	-0.802	nt	15.7*	-1.42	-1.2	10924*	1424	+
CCCc1nnc(SCC(=O)N2CCCC(C)C2)n1CC1CCCO1 (stereo not given)	nt	-30.4	nt	nt	nt	nt	nt	nt
Cc1cccn2c(=O)c3cc(C(=O)N4CCc5ccccc5C4)n(C)c3nc12	-0.193	nt	-0.436	-0.288	-0.17	nt	nt	nt
C/C(Cl)=C/Cn1c(=O)c2c(nc(Br)n2Cc2ccccc2)n(C)c1=O	0.533	15.4	4.82*	1.13	0.35	11400*	1484	+
